DUX4 txn inh – blocks DUX4-driven transcriptional activation | 293T-iDUX4 ZSCAN4-Gaussia luciferase reporter, 24 h; hits give low values | activity change, negative = inhibition, % (test concentration not listed) | 37,000 tested, 0.8% active | AID 1224904;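 active = mean inhibition of at least 10% in the main channel, exceeding the control channel by a set limit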;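 also: 0% = median of neutral control wells and -100% = median of positive control wells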
Numbers without * were called inactive; ! = not active in a repeat. The full list was thinned out, with hits kept by preference.

SMILES	DUX4 txn inh
COc1ccc2c3c(n(C)c2c1)[C@H](CO)N(C)CC31CCN(CC2CC2)CC1	8.2
CO[C@H]1CN(C)C(=O)c2ccc(NC(=O)NC(C)C)cc2OC[C@@H](C)N(Cc2cocn2)C[C@H]1C	2.4
OC[C@H]1[C@@H](c2ccc(-c3cccc(F)c3)cc2)[C@H]2CN(Cc3cncnc3)CCCCN21	4.5
Cn1cnc(S(=O)(=O)N2CCCCN3[C@H](C2)[C@H](c2ccc(-c4cccc(F)c4)cc2)[C@@H]3CO)c1	9.2
COc1cccc(CN2CCCCN3[C@H](CO)[C@H](c4ccc(-c5cccc(C#N)c5)cc4)[C@@H]3C2)c1	-3.2
COc1ccc2c3c([nH]c2c1)[C@H](CO)N(C(=O)CN(C)C)CC31CCN(CC2CCOCC2)CC1	4.4
COc1ccccc1CN1[C@H](CO)[C@H]2c3ccccc3N(C(=O)c3ccncc3)C[C@H]21	-2.3
CCCNC(=O)N1CC2(CN(S(=O)(=O)CC)C2)c2c([nH]c3cc(OC)ccc23)[C@H]1CO	4.4
COCC#Cc1cnc2c(c1)C(=O)N([C@H](C)CO)C[C@@H](C)[C@@H](CN(C)C(=O)c1cnccn1)O2	-0.9
Cc1cccc(-c2ccc([C@H]3[C@@H](CO)N4CCCCN(CCC(F)(F)F)C[C@H]34)cc2)c1	-39.3*
COc1cccc(S(=O)(=O)N2CCCCN3[C@H](CO)[C@H](c4ccc(C#CC5CC5)cc4)[C@@H]3C2)c1	-0.8
C[C@H](CO)N1C[C@H](C)[C@H](CN(C)CC2CCCCC2)Oc2ccc(NC(=O)CCN3CCOCC3)cc2C1=O	-2.8
OC[C@@H]1[C@@H](c2ccc(C#CC3(O)CCCC3)cc2)[C@H]2CN(Cc3ccccc3F)CCCCN12	7.3
COCC(=O)N1C[C@H](C)[C@@H](OC)CN(C)C(=O)c2ccc(NC(=O)c3cc(C)on3)cc2OC[C@H]1C	0.2
CN(C)CC(=O)Nc1ccc2c(c1)[C@@H]1C[C@@H](CC(=O)NCc3ccc4c(c3)OCO4)O[C@H](CO)[C@@H]1O2	-3.5
Cc1cccc(-c2ccc([C@@H]3[C@@H](CO)N4CCCCN(CCC(F)(F)F)C[C@@H]34)cc2)c1	-55.5*
Cc1cccc(S(=O)(=O)N2C[C@@H]3N[C@H](C2)C3c2ccc(-c3ccccc3C)cc2)c1 (stereo not given in full)	-72.6*!
CCCC#Cc1cnc2c(c1)C(=O)N([C@@H](C)CO)C[C@@H](C)[C@H](CN(C)C(=O)C1CCC1)O2	5.9
COCC(=O)Nc1ccc2c(c1)C(=O)N(C)[C@@H]1CC[C@H](CC(=O)N3CCc4ccccc4C3)O[C@H]1CO2	6.1
CC(C)(O)C#Cc1ccc([C@@H]2[C@H]3CN(Cc4ccccc4F)CCCCN3[C@H]2CO)cc1	6.5
Cc1cccc(-c2ccc(C3[C@@H]4CN(Cc5cccc(F)c5)C[C@H]3N4)cc2)c1 (stereo not given in full)	-54.7*!
C[C@@H]1CN([C@@H](C)CO)C(=O)c2c(c3ccccc3n2C)-c2ccccc2CO[C@H]1CN(C)S(=O)(=O)c1cn(C)cn1	19.2
O=C(C[C@H]1CC[C@H]2[C@@H](COC[C@H](O)CN2Cc2cc(F)ccc2F)O1)N[C@H]1CCN(Cc2ccccc2)C1	-5.9
Cc1ccccc1NC(=O)C[C@H]1CC[C@H]2[C@@H](COc3ccc(NC(=O)c4ccc(Cl)cc4)cc3C(=O)N2C)O1	-2.0
COc1ccccc1-c1ccc(C2[C@H]3CNC[C@@H]2N3Cc2ccc(F)cc2)cc1 (stereo not given in full)	16.8
SMILES	DUX4 txn inh
C[C@@H]1CN([C@@H](C)CO)C(=O)c2cc(C#C[C@@H](C)O)cnc2O[C@@H]1CN(C)C(=O)CN1CCOCC1	-3.1
CCC(=O)Nc1ccc2c(c1)C(=O)N(C)[C@@H]1CC[C@H](CC(=O)N[C@@H](C)c3ccccc3)O[C@@H]1CO2	0.9
COCC(=O)N1CC[C@@H]2[C@H]1c1cc(C#Cc3ccc(OC)cc3)ccc1N[C@@H]2CO	-18.1*
COc1ccc2c3c([nH]c2c1)[C@H](CO)N(Cc1ccccc1Cl)CC31CCN(C(C)=O)CC1	-28.0*
CCN1[C@@H]2Cn3c(ccc(-c4ccccc4F)c3=O)[C@H]1[C@@H](C(=O)NCCOC)[C@@H]2CO	3.1
O=C(C[C@H]1CC[C@H]2[C@@H](COC[C@H](O)CN2CC2CCCCC2)O1)NCc1ccc(Cl)cc1	-4.1
CCC(=O)N1CC2(CCN(C(=O)Nc3ccc(F)cc3)CC2)c2c([nH]c3cc(OC)ccc23)[C@H]1CO	14.0
CO[C@H]1CN(C)C(=O)c2cc(NC(C)=O)ccc2OC[C@@H](C)NC[C@@H]1C	-2.9
COc1ccc(C#Cc2ccc([C@@H]3[C@@H](CO)N4CCCCN(Cc5ccccc5F)C[C@H]34)cc2)cc1	-18.8*
OC[C@@H]1[C@@H](c2ccc(-c3cccc(F)c3)cc2)[C@@H]2CN(Cc3cncnc3)CCCCN12	27.1
O=C1N[C@H](Cc2ccccc2)COCc2cnnn2CC[C@@H]1Cc1cccc(F)c1	-1.1
COc1ccc(NC(=O)N(C)C[C@H]2OCCCC[C@@H](C)Oc3ccc(NC(=O)CCCN(C)C)cc3C(=O)N([C@@H](C)CO)C[C@H]2C)cc1	1.6
C[C@@H](O)C#Cc1ccc([C@H]2[C@@H](CO)N3CCCCN(C(=O)c4ccc5c(c4)OCO5)C[C@H]23)cc1	-32.2*

Screens deposited in PubChem by Broad Institute.
